Targets with a hit are over-represented here; the source holds about 8,800 in all. About 0.5% of all pairs of compound and target were hits. Unmarked numbers belong to inactive results.
What was measured:
Experiment in all cases: log2 fold change, soluble protein after heating vs DMSO (PISA); higher = thermal stabilisation; K562 lysate, 10 uM; active = over 0.2 and 3.5 SD of the protein, either way, in both replicates (recomputed)
nilotinib = compound: Cc1cn(-c2cc(NC(=O)c3ccc(C)c(Nc4nccc(-c5cccnc5)n4)c3)cc(C(F)(F)F)c2)cn1 [nilotinib]
Method in brief: (§1)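 K562 pellets were dounce-homogenised in PBS pH 7.4 with 1 mM MgCl2, and the crude extract at 1 mg/mL protein was treated with 10 μM compound for 30 min. Aliquots were heated for 3 min across 48°C-58°C, pooled, and brought to 0.5% NP-40 at 4°C; soluble protein was the supernatant after 21,000xg for 90 min. Soluble protein was quantified by TMTpro 16plex LC-MS/MS with channel sums equalised, and reported as log2 fold change in thermal stability against DMSO controls, with values from duplicates.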

[1] = compound: Cc1nc(Nc2n[nH]c3c2CN(C(=O)N[C@H](CN(C)C)c2ccccc2)C3(C)C)c2sccc2n1
Method in brief: as §1

dasatinib = compound: Cc1nc(Nc2ncc(C(=O)Nc3c(C)cccc3Cl)s2)cc(N2CCN(CCO)CC2)n1 [dasatinib]
Method in brief: as §1

[2] = compound: Cc1ncc(-c2ccnc(Nc3ccc(S(C)(=O)=O)cc3)n2)n1C(C)C
Method in brief: as §1

[3] = compound: Cn1cc(-c2ccc3c(c2)CCN3C(=O)Cc2cccc(C(F)(F)F)c2)c2c(N)ncnc21
Method in brief: as §1

quisinostat = compound: Cn1cc(CNCC2CCN(c3ncc(C(=O)NO)cn3)CC2)c2ccccc21 [quisinostat]
Method in brief: as §1

tipifarnib = compound: Cn1cncc1[C@@](N)(c1ccc(Cl)cc1)c1ccc2c(c1)c(-c1cccc(Cl)c1)cc(=O)n2C [tipifarnib]
Method in brief: as §1

[4] = compound: NC(=O)Nc1cc(-c2cccc(F)c2)sc1C(=O)N[C@H]1CCCNC1
Method in brief: as §1

[5] = compound: NC(=O)c1cnc(N[C@@H]2CCCC[C@@H]2N)nc1Nc1cccc(-n2nccn2)c1
Method in brief: as §1

[6] = compound: NC1(c2ccc(-c3nc4ccn5c(=O)[nH]nc5c4cc3-c3ccccc3)cc2)CCC1
Method in brief: as §1

[7] = compound: NCC(=O)Nc1ccc(-n2nc(C(F)(F)F)cc2-c2ccc3c(ccc4ccccc43)c2)cc1
Method in brief: as §1

vorinostat = compound: O=C(CCCCCCC(=O)Nc1ccccc1)NO [vorinostat]
Method in brief: as §1

silmitasertib = compound: O=C(O)c1ccc2c(c1)nc(Nc1cccc(Cl)c1)c1ccncc12 [silmitasertib]
Method in brief: as §1

[8] = compound: O=C1NC(=O)C(c2cnc3ccccn23)=C1c1cn2c3c(cc(F)cc13)CN(C(=O)N1CCCCC1)CC2
Method in brief: as §1

entospletinib = compound: c1cn2cc(-c3ccc4cn[nH]c4c3)nc(Nc3ccc(N4CCOCC4)cc3)c2n1 [entospletinib]
Method in brief: as §1

Chain of UniProt P40939 (P40939 whole entry, looked up): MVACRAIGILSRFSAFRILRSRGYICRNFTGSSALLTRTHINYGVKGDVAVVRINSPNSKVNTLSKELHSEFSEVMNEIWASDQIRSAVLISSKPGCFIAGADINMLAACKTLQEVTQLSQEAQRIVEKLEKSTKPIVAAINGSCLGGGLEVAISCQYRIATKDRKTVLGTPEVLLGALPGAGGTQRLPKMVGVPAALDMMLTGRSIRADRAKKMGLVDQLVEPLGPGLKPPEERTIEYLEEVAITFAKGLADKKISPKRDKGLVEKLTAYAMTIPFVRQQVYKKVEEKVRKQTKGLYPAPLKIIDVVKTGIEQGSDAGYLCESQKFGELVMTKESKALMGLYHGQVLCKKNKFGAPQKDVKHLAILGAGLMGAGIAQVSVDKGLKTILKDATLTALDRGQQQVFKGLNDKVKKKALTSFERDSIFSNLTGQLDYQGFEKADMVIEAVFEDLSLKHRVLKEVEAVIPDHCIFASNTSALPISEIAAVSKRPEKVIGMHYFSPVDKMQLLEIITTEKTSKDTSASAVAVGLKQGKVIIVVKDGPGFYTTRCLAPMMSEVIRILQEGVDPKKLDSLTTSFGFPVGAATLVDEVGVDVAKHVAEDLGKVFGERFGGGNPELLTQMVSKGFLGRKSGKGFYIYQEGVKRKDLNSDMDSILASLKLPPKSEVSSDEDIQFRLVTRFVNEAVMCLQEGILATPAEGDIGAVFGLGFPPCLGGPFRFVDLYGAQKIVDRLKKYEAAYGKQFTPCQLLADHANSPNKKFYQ
Chain of UniProt Q14103 (Q14103 whole entry, looked up): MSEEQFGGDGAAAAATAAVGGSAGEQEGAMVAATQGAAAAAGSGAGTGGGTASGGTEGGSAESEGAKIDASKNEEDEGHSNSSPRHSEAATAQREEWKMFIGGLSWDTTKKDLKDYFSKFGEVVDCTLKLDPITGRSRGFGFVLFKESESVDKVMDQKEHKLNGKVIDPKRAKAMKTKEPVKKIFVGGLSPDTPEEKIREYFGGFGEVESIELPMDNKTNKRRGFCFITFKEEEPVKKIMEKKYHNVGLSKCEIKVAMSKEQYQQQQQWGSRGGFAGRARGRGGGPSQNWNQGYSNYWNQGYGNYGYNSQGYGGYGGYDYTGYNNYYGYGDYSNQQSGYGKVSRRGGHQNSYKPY
Chain of UniProt Q13547 (Q13547 whole entry, looked up): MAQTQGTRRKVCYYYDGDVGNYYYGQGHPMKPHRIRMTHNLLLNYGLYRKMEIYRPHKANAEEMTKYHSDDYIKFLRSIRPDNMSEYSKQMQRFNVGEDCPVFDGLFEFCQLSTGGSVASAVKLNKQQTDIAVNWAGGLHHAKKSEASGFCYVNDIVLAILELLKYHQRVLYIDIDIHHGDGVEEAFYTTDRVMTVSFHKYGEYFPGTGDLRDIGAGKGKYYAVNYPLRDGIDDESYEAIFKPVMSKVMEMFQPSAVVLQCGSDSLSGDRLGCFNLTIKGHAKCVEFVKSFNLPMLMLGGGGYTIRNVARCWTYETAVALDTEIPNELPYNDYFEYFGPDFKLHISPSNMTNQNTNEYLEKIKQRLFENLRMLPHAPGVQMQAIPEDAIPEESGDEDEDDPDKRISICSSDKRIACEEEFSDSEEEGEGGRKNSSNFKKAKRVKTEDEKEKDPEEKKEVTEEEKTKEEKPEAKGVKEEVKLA
Chain of UniProt Q9NSE4 (Q9NSE4 whole entry, looked up): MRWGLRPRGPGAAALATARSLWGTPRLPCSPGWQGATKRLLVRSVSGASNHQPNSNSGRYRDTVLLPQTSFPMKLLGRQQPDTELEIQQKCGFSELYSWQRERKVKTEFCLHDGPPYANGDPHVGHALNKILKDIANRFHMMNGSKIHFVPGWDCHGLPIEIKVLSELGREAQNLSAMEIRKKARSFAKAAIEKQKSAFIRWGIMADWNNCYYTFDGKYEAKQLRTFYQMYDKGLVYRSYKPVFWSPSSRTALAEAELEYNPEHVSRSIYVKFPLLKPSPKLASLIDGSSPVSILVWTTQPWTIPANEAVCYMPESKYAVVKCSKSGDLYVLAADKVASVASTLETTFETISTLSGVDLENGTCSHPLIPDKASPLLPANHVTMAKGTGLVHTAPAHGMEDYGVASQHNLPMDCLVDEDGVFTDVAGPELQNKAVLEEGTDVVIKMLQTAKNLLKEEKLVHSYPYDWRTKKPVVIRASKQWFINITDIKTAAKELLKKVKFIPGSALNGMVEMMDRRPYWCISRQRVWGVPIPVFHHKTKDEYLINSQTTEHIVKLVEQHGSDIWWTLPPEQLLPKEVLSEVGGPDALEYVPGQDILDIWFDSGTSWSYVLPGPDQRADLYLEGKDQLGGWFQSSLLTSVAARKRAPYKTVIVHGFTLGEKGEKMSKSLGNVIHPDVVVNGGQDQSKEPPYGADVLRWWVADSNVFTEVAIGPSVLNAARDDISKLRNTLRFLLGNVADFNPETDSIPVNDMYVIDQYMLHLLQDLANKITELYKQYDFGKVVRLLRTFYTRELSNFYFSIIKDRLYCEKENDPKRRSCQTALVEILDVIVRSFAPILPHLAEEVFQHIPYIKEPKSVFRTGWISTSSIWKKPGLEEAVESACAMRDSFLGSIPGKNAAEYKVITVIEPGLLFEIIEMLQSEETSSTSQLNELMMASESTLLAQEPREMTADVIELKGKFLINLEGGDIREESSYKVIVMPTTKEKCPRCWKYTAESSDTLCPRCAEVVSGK
Chain of UniProt Q9BUE6 (Q9BUE6 whole entry, looked up): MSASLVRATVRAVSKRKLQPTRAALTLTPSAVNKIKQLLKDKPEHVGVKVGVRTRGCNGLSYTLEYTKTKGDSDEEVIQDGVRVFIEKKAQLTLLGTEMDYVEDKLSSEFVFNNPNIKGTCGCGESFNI
Chain of UniProt P36969 (P36969 whole entry, looked up): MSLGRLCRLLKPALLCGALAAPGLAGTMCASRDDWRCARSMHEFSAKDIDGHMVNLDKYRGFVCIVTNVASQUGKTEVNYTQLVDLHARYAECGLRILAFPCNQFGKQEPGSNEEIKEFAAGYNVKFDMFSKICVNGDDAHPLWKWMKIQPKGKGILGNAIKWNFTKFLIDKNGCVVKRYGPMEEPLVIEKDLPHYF
Chain of UniProt P12081 (P12081 whole entry, looked up): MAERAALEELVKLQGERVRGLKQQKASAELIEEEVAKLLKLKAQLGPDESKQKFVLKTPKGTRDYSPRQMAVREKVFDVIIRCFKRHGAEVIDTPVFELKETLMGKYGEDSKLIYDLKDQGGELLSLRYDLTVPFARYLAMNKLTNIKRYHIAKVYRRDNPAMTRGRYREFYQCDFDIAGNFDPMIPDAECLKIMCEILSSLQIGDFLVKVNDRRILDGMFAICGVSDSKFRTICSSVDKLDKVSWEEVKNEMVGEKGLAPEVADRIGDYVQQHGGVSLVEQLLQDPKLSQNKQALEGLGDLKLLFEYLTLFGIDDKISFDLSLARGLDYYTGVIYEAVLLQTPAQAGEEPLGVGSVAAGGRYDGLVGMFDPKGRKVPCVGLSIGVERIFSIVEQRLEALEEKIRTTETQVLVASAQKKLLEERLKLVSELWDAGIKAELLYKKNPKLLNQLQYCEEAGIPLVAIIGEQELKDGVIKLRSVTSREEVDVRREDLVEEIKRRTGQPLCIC
Chain of UniProt Q27J81 (Q27J81 whole entry, looked up): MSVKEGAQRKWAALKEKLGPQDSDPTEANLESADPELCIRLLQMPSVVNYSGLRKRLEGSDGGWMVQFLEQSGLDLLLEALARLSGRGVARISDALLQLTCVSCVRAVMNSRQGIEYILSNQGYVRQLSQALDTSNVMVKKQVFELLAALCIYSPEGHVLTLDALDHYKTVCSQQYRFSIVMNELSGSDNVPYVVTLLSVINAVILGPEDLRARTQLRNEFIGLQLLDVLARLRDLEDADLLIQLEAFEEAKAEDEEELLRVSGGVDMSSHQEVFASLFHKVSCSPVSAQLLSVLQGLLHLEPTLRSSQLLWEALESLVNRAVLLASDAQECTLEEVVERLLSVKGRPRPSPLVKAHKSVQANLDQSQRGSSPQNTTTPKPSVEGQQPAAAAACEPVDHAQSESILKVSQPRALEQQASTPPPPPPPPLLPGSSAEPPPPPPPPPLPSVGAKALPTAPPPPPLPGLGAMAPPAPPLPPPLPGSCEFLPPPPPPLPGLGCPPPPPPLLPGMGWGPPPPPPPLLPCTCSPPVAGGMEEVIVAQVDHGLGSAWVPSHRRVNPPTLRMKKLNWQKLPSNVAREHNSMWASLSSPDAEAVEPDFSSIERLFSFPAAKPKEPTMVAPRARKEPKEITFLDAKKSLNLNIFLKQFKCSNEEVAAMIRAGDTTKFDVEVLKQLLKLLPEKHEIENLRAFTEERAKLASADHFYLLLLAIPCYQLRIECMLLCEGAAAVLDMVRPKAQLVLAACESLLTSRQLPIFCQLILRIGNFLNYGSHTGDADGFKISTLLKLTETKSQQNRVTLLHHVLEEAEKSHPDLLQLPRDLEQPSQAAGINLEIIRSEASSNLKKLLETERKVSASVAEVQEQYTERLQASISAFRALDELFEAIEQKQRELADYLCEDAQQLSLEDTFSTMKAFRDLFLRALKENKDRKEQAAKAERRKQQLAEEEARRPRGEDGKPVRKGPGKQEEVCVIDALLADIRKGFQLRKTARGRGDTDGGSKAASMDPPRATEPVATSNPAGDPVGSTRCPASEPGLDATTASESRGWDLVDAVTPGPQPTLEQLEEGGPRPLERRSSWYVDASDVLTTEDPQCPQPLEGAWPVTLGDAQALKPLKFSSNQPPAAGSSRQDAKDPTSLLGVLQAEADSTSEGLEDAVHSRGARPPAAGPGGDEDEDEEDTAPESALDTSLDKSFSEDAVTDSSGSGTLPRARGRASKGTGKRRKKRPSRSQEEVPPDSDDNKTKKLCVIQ
Chain of UniProt P50053 (P50053 whole entry, looked up): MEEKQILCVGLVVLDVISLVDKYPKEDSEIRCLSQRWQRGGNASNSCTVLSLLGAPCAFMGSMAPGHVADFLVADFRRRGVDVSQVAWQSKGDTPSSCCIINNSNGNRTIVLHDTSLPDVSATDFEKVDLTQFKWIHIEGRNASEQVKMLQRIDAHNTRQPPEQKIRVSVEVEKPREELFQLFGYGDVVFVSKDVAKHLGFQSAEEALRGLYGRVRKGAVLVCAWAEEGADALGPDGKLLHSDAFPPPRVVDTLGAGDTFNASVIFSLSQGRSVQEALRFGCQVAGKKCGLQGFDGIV

| Target | log2 fold change (nilotinib) | log2 fold change [1] | log2 fold change (dasatinib) | log2 fold change [2] | log2 fold change [3] | log2 fold change (quisinostat) | log2 fold change (tipifarnib) | log2 fold change [4] | log2 fold change [5] | log2 fold change [6] | log2 fold change [7] | log2 fold change (vorinostat) | log2 fold change (silmitasertib) | log2 fold change [8] | log2 fold change (entospletinib) |
| --- | --- | --- | --- | --- | --- | --- | --- | --- | --- | --- | --- | --- | --- | --- | --- |
| GSTCD (UniProt Q8NEC7) | 0.039 | -0.04 | -0.003 | -0.005 | -0.098 | -0.053 | 0.01 | 0.08 | -0.014 | -0.008 | -0.025 | -0.356 (active) | 0.024 | -0.027 | -0.066 |
| KHK isoform 2 (UniProt P50053) | -0.004 | 0.035 | -0.075 | -0.02 | -0.035 | -0.021 | -0.043 | -0.019 | -0.018 | -0.023 | 0.035 | 0.045 | 0.018 | -0.053 | 0.033 |
| HADHA (UniProt P40939) | 0.051 | -0.024 | -0.036 | 0.002 | 0.03 | -0.082 | 0.025 | -0.077 | -0.071 | 0.078 | 0.052 | -0.159 | -0.026 | 0.302 | 0.027 |
| HNRNPD isoform 3 (UniProt Q14103) | 0.012 | -0.073 | 0.017 | 0.017 | 0.065 | 0.005 | -0.002 | 0.021 | 0.028 | -0.033 | 0.074 | 0.078 | 0.005 | 0.09 | 0 |
| HARS (UniProt P12081) | 0.031 | 0.003 | -0.006 | -0.015 | 0.008 | -0.021 | 0.019 | -0.019 | 0.005 | 0.021 | -0.031 | -0.003 | 0.02 | -0.054 | 0.001 |
| GTF2H4 (UniProt Q92759) | 0.006 | 0.021 | 0.003 | 0.019 | -0.011 | -0.029 | -0.008 | 0.07 | 0.04 | -0.08 | 0.01 | -0.24 (active) | -0.021 | -0.021 | 0.046 |
| H4C1 (UniProt P62805) | 0.051 | -0.027 | -0.063 | -0.033 | 0.048 | 0.137 | 0 | -0.032 | 0.01 | 0.015 | 0.043 | 0.09 | 0.007 | -0.038 | -0.057 |
| GPR108 (UniProt Q9NPR9) | 0.044 | 0.033 | -0.035 | 0.011 | -0.057 | -0.063 | -0.088 | -0.013 | 0.046 | -0.002 | -0.001 | -0.024 | 0.001 | -0.007 | -0.008 |
| GUSB (UniProt P08236) | 0.028 | -0.067 | 0.007 | -0.026 | -0.002 | -0.109 | -0.066 | -0.041 | 0.001 | -0.01 | 0.021 | 0.043 | 0.015 | -0.026 | -0.029 |
| GPX4 (UniProt P36969) | -0.011 | -0.001 | 0.01 | 0.039 | -0.024 | -0.012 | -0.009 | 0.02 | -0.011 | 0.011 | -0.007 | -0.306 (active) | 0.017 | -0.023 | 0.037 |
| IARS2 (UniProt Q9NSE4) | 0.016 | -0.007 | -0.021 | 0.026 | 0 | 0.022 | 0.006 | 0.021 | 0.02 | -0.004 | -0.002 | 0.079 | -0.01 | -0.021 | 0.01 |
| KDM1A (UniProt O60341) | -0.009 | 0.007 | -0.023 | 0.005 | 0.012 | -0.045 | -0.052 | 0.029 | 0.007 | -0.026 | 0.01 | -0.163 | 0.009 | -0.009 | 0.01 |
| HAUS8 (UniProt Q9BT25) | 0.025 | 0.026 | -0.073 | 0.005 | 0.015 | -0.085 | 0.004 | 0.042 | 0.02 | 0.006 | 0.083 | -0.38 (active) | 0.022 | 0.018 | -0.051 |
| HDAC1 (UniProt Q13547) | 0.01 | -0.024 | -0.021 | -0.019 | 0.028 | 0.857 (active) | -0.041 | -0.033 | 0.03 | 0.009 | 0.018 | 0.644 (active) | -0.008 | -0.015 | 0.008 |
| H2AFY (UniProt O75367) | 0.013 | 0.003 | -0.087 | -0.003 | 0.005 | -0.099 | 0.005 | 0.058 | 0.001 | -0.034 | 0.008 | 0.142 | -0.029 | -0.02 | 0.079 |
| GSK3A (UniProt P49840) | 0.026 | 0.425 | 0.021 | 0.562 (active) | 0.048 | -0.009 | -0.008 | -0.024 | 0.099 | -0.006 | -0.019 | 0.265 | 0.382 | 0.456 | 0.014 |
| ISCA1 isoform 2 (UniProt Q9BUE6) | 0.043 | 0.251 | 0 | 0.111 | -0.002 | 0.025 | 0.026 | -0.05 | -0.007 | 0.013 | -0.005 | 0.043 | 0.015 | 0.004 | 0.071 |
| INF2 (UniProt Q27J81) | -0.08 | 0.055 | 0.032 | 0.034 | -0.013 | -0.051 | -0.079 | 0.023 | 0.005 | -0.035 | -0.023 | -0.333 (active) | -0.027 | 0.018 | -0.09 |

— the supplement of paper PMC10849652
